According to PubChem BioAssay AID504332 (National Center for Advancing Translational Sciences (NCATS), 2011):
Several values for one entry are separate records, joined by “and”; a condition that tells them apart may be missing. Equal entries are not always repeated. The campaign covered roughly 350,000 compounds. About 31,000 (8.9%) were called active. About 15% were inconclusive and are not listed. Calls follow the shape of the dose curve; as a rule, active = well fitted inhibition curve with a large enough effect; inconclusive = small, poorly fitted or top-dose-only effect; inactive = no such curve, though single readings can be large or run the other way. The sample as a whole holds a higher share of actives than the screen did. The source holds several records for some structures; these can differ, active in one and inactive in another.

biological target: Histone-lysine N-methyltransferase EHMT2 (Homo sapiens) (UniProt Q96KQ7); test: qHTS Assay for Inhibitors of Histone Lysine Methyltransferase G9a; settings: G9a H3K9 monomethylation, AlphaScreen, 2 h; series mostly up to 102 µM; activity, negative = inhibition: at the top concentration; also: nearly all actives have a fitted effect of over 75% in size
Summary of the method: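 AlphaScreen detection with an anti-monomethyl H3K9 antibody quantified product after a 2 h room-temperature reaction containing 500 nM biotinylated H3K9 peptide, 20 µM SAM and 20 nM enzyme, which had been preincubated 15 min with compound.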
% is scaled to controls: 0 for no effect and ±100 for the full control effect; potency is read from the fitted curve at half-maximal effect.

Histone-lysine N-methyltransferase EHMT2 (Homo sapiens), sequence (Q96KQ7 913-1193 limits assumed): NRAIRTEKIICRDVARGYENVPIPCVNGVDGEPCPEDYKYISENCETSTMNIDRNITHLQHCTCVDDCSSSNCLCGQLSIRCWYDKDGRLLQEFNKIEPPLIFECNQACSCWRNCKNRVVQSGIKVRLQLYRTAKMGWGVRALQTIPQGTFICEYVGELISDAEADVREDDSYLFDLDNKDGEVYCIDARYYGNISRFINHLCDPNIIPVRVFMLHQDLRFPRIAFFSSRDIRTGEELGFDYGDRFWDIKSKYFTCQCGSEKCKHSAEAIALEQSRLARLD

| SMILES | activity, negative = inhibition | Potency |
| --- | --- | --- |
| CCN(N=Nc1nonc1OC)c1nonc1OC | 22.1% [at 59 µM] (inactive) |  |
| CC(C)(O)c1[se]c2ccccc2c1I | -25.9% (inactive) |  |
| O=C(Cn1c(=O)n(CC2CS2)c2ccccc21)N1CCCCC1 (stereo not drawn) | -40.4% (inactive) |  |
| COc1ccccc1N1CCN(C(CNC(=O)Oc2ccccc2)c2cccnc2)CC1 (stereo not drawn) | 4.58% (inactive) |  |
| CCCCC/C=C\C/C=C\C/C=C\CCCCCCC(=O)NCCO | 28.1% [at 59 µM] (inactive) |  |
| COC(=O)C1=C(c2ccccc2OCc2ccccc2)C[C@@H]2CC[C@H]1N2C(=O)NCc1ccc(OC)cc1 | -7.46% [at 2.33 µM] (inactive) |  |
| Clc1cccc(Cl)c1Cl | 8.54% [at 0.501 µM] (inactive) |  |
| c1ccc2c(c1)[I+]c1ccccc1-2 | -19.1% [at 12.7 µM] (inactive) |  |
| Cc1ccc(N2C(=O)NC(=O)C(CCc3ccncc3)(Cc3cccc(Cl)c3Cl)C2=O)cc1 (stereo not drawn) | -9.85% [at 59 µM] (inactive) |  |
| O=C1NC(=O)C(C/C=C/c2ccccc2)C(=O)N1 |  | 25.1 µM (active) |
| COc1ccc(-c2nn(CCC#N)cc2C(=O)O)cc1 | -18.2% (inactive) |  |
| COc1ccccc1OC(=O)c1ccc(C)c(S(=O)(=O)N2CCOCC2)c1 | 12.8% (inactive) |  |
| CC1=C2C(=O)C3C(CC=C4CC(OC5OC(O)C(O)C(O)C5CO)CCC43C)C2CCC12OC1CC(C)CNC1C2C (stereo not drawn) | -0.0918% (inactive) |  |
| CCOC(=O)C1=C(C)OC(N)=C(C(=O)OC)C12C(=O)Nc1ccc(Br)cc12 (stereo not drawn) | 8.25% [at 2.33 µM] (inactive) |  |
| Oc1cc2c(cc1CN1CCN(c3ccccc3)CC1)OCO2 |  | 10 µM (active) |
| O=C(CCC(=O)N1C[C@H]2C[C@@H](C1)c1cccc(=O)n1C2)NCc1ccccc1C(F)(F)F | 12.2% [at 0.501 µM] (inactive) |  |
| CCN1CCN(C(=O)Cc2coc3cc(C)cc(C)c23)CC1 | -6.19% [at 59 µM] (inactive) |  |
| N=c1ccccn1Cc1ccccc1 | -31.1% (inactive) |  |
| CCCCC/C=C\C/C=C\C/C=C\C/C=C\CCCCCC(=O)NCCO |  | inactive and 12.6 µM (active) |
| CC(=O)c1ccc(OC(NC(=O)Cc2ccccc2)C(Cl)(Cl)Cl)cc1 (stereo not drawn) | -9.58% (inactive) |  |
| O=C(O)C1CSC(c2cccnc2)N1 (stereo not drawn) |  | 3.55 µM (active) |
| COc1cc(-n2c(=S)[nH]c3ccc(C)cc3c2=O)c(Cl)cc1Cl | 20.4% [at 12.7 µM] (inactive) |  |
| C[C@H]1CC[C@@]2(NC1)O[C@@H]1C[C@H]3[C@@H]4CC=C5C[C@@H](O)CC[C@]5(C)[C@@H]4CC[C@]3(C)[C@@H]1[C@@H]2C | 18.8% [at 21.5 µM] (inactive) |  |
| OC1/C(=C/c2ccc(C(F)(F)F)cc2)N2CCC1CC2 (stereo not drawn) | 2.96% (inactive) |  |

| SMILES | activity, negative = inhibition | Potency |
| --- | --- | --- |
| O=C(O)COc1ccccc1/C=C1\C(=O)NC(=O)N(CCC2=CCCCC2)C1=O |  | 50.1 µM (active) |
| CN1CCc2nc(SC(C(=O)O)c3ccccc3)c(C#N)c(-c3cccs3)c2C1 (stereo not drawn) |  | 31.6 µM (active) |
| CCC(=O)CC(c1ccc([N+](=O)[O-])cc1)c1c(O)c2ccccc2oc1=O (stereo not drawn) | -41.4% (inactive) |  |
| COc1ccc(C(=O)C2CCCN(Cc3ccc(C)s3)C2)cc1OC (stereo not drawn) | -23.9% (inactive) |  |
| CCOC(=O)C1CCN(Cc2coc3ccc(Cl)cc3c2=O)CC1 |  | 3.16 µM (active) |
| CCOC(=O)C(O)(c1ccc(NC(=O)c2ccco2)c(OC)c1)C(F)(F)F (stereo not drawn) | -45.5% [at 2.33 µM] (inactive) |  |
| O=C(OCC1O[C@@H](OC(=O)c2cc(O)c(O)c(O)c2)[C@@H](OC(=O)c2cc(O)c(O)c(O)c2)[C@@H](OC(=O)c2cc(O)c(O)c(O)c2)[C@@H]1OC(=O)c1cc(O)c(O)c(O)c1)c1cc(O)c(O)c(O)c1 (stereo partly drawn) |  | 50.1 µM (active) |
| CCN1CCN(Cc2cc(OC)c3c(c2)OCO3)CC1 | 3.35% (inactive) |  |
| COP(=O)(NS(=O)(=O)c1ccccc1)OC | -8.09% (inactive) |  |
| Cc1ccc(-n2c(O)c(C=NCC3CCCO3)c(=O)[nH]c2=O)c(C)c1 (stereo not drawn) | 48.7% [at 12.7 µM] (inactive) |  |
| O=C(c1cc2nc(-c3ccccc3)cc(-c3ccccc3)n2n1)N1CCC2(CC1)OCCO2 | 17.4% [at 12.7 µM] (inactive) |  |
| CN1CCN(c2cc(N3CCNCC3)ccc2[N+](=O)[O-])CC1 | -17.5% [at 59 µM] (inactive) |  |
| CCN(CC)C(=O)c1ccc(NC(=O)c2cc(-n3cnnc3)ccc2Cl)cc1 | -47.2% [at 12.7 µM] (inactive) |  |
| C[C@]12CC[C@H](O)C[C@H]1CC[C@@H]1C2CC[C@]2(C)[C@@H](C3=CC(=O)OC3)[C@@H](O)C[C@]12O (stereo partly drawn) | -8.99% [at 2.33 µM] (inactive) |  |
| COc1ccc(C(=O)CC2C(=O)N(C)C(=O)N(C)C2=O)cc1 |  | 2.24 µM (active) |
| CCN(CC)P(=O)(Oc1cccc(C)c1)N(CC)CC | -21.3% (inactive) |  |
| Cc1cc(/C=C2/C(=O)NC(=O)N(Cc3ccco3)C2=O)c(C)n1-c1ccc(C(=O)O)cc1 |  | 35.5 µM (active) |
| CCCCC/C=C\C/C=C\C/C=C\C=C\[C@H](CCCC(=O)O)OO | 22.9% [at 59 µM] (inactive) |  |
| COc1ccc(C2NCc3ccc4c(c3-n3cccc32)OCO4)cc1OC (stereo not drawn) | 0.908% [at 12.7 µM] (inactive) |  |
| CCC(C)n1c(O)c(/C=N/Nc2nc3c(c(=O)n(C)c(=O)n3C)n2C)c(=O)[nH]c1=S (stereo not drawn) |  | 25.1 µM (active) |
| Cc1ccc(C(C)C)c(OCC(=O)N2CCN(CC(=O)N3CCOCC3)CC2)c1 | 28.3% [at 12.7 µM] (inactive) |  |
| C=Cn1ccnc1P(=S)(c1cc(N(CC)CC)ns1)c1nccn1C=C | -9.17% [at 59 µM] (inactive) |  |
| COC(=O)C1=C(c2cccc(OCc3ccccc3)c2)C[C@@H]2CC[C@H]1N2C(=O)NCc1ccc(Br)cc1 | -5.98% [at 0.501 µM] (inactive) |  |
| CC1C2Cn3c(nc4ccccc43)C1N(C)O2 (stereo not drawn) | 11.2% [at 12.7 µM] (inactive) |  |
